The values below come from ChEMBL document CHEMBL3433997, “St. Jude Leishmania screening dataset” (2016).

One test deals with Solute carrier family 2, facilitated glucose transporter member 1 (Homo sapiens) (UniProt P11166). Nature of the test: ST_JUDE_LEISH: Cytotoxicity at 2uM final concentration against transgenic Leishmania Mexicana promastigotes LmGLUT1 that are glucose transport deficient and complemented with the human glucose transporter GLUT1. Activity is measured by DNA content using SYBR green in vitro. The test is classed as functional.
Solute carrier family 2, facilitated glucose transporter member 1 (Homo sapiens), sequence (P11166 whole entry): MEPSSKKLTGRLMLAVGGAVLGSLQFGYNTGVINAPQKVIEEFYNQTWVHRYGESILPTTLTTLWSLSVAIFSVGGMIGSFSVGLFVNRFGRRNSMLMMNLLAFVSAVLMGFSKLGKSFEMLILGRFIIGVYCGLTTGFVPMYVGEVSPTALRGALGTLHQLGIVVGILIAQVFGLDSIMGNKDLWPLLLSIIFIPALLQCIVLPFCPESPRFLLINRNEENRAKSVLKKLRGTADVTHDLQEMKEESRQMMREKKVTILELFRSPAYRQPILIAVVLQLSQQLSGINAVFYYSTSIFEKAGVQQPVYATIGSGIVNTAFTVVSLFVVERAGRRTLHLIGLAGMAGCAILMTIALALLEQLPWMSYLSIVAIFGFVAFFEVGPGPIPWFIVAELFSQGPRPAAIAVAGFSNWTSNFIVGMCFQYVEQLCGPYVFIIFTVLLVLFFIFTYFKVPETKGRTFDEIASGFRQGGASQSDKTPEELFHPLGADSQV
By inhibition is commonly meant the drop in the measured response relative to a control, in per cent. With `COc1ccc2ncc(F)c(CCN3CC4CCCC4(CNCc4ccc5c(n4)NC(=O)CS5)C3)c2n1` (stereo not given), the inhibition amounted to 1.18%. `O=C(Nc1cccc(-c2ccc(-c3nc4cc(C(F)(F)F)ccc4[nH]3)cc2)c1)c1csnn1`: the inhibition amounted to 5.44%.

In the case of `CCCC(CNCc1cccc(OC(F)(F)F)c1)CNc1cc(=O)c2ccccc2[nH]1` (stereo not given), the inhibition worked out at 3.23%.

Turning to `O=C(c1c(-c2[nH]c3ccccc3c2C(=O)C(F)(F)F)[nH]c2ccccc12)C(F)(F)F`, the inhibition was determined as 1.75%. Take `COc1ccc(Cl)cc1NC(=O)Nc1cc(C)nc2ccccc12`: the inhibition was 7.32%. As to `Cc1cccc2nc(-c3ccc(-c4cccc(NC(=O)Nc5ccsc5)c4)cc3)[nH]c12`, the inhibition was found to be 1.48%. `Cc1ccc(Nc2nc3cc(N(C)c4ccnc(Nc5cccc(CCS(C)(=O)=O)c5)n4)ccc3n2C)cc1`: the inhibition is 3.07%. As for `COc1ccc(CNCc2ccc(-c3ccc(-c4nc5cc(F)ccc5[nH]4)cc3)cc2)cc1`, the inhibition was 5.49%. Regarding `Cc1csc2nc(-c3ccccn3)nc(Nc3ccncn3)c12`, the inhibition is 1.73%.

For `COc1ccccc1C1CCN(C2CCC(NC(=O)/C=C/c3cccc(C(F)(F)F)c3)CC2)CC1` (stereo not given), the inhibition worked out at 3.95%. The same measure, in the same setting: as for `c1ccc2c(Nc3ccc(Oc4ccc(Nc5c6ccccc6nc6ccccc56)cc4)cc3)c3ccccc3nc2c1`, the figure is 2.32%; as for `CC(=O)Nc1ccc(CN2CCC(NC(=O)c3ccc(-c4cccc(Cl)c4)s3)CC2)cc1`, 2.01%; as for `Cc1ccccc1C1CCN(C2CCC(NC(=O)/C=C/c3cccc(Cl)c3)CC2)CC1` (stereo not given), -2.09%.

`COc1ccc(CNC2CCN(C)CC2)cc1-c1ccc(S(=O)(=O)NCCc2ccccn2)c(F)c1`: the inhibition was found to be 3.16%.

With `Clc1cc(Nc2ncnc3cc(C#C[C@H]4CCCN4)sc23)cc2nc(Cc3ccccc3)[nH]c12`, the inhibition turned out to be 1.94%. With `CN(CC1CCC(NC(=O)/C=C/c2ccc(Cl)c(Cl)c2)CC1)C1CCC(c2c[nH]c3ccccc23)CC1` (stereo not given), the inhibition is -0.25%. With `NC(=O)NC(=O)C=Cc1ccco1`, the inhibition was determined as 0.54%. For `OC(CNC1CCCCC1)Cn1c2ccccc2c2ccccc21` (stereo not given), the inhibition is 9.36%. As to `N#Cc1ccc2c(c1)CN(C1CCC(NC(=O)C3=Cc4cc(Cl)ccc4OC3)CC1)CCC2` (stereo not given), the inhibition was determined as 8.34%. As to `COc1cc2c(Nc3cccc(NC(=O)c4ccccc4)c3)ncnc2cc1OCCCN1CCOCC1`, the inhibition was determined as 0.63%. Turning to `COc1ccc2c(=NN=Cc3ccccc3F)cc(C)[nH]c2c1`, the inhibition was 1.77%. Still for that read-out and setting: as for `Nc1cccc(CNCc2cccc(-c3ccc(-c4nc5cc(C(F)(F)F)ccc5[nH]4)cc3)c2)c1`, the figure is 4.8%. In the case of `Cc1cccc2nc(-c3ccc(-c4cccc(CNCc5cccc(N)c5)c4)cc3)[nH]c12`, the inhibition is 2.44%. Turning to `Fc1c(CNCC2CCN(CC3CCCCC3)CC2)cccc1C(F)(F)F`, the inhibition is 4.53%. With `O=C(Nc1cccc(-c2ccc(-c3nc4ccccc4[nH]3)cc2)c1)c1cccnc1`, the inhibition worked out at 6.47%.

The target of another test is Hexose transporter 1 (Plasmodium falciparum) (UniProt O97467). Nature of the test: ST_JUDE_LEISH: Cytotoxicity at 2uM final concentration against transgenic Leishmania Mexicana promastigotes LmPfHT that are glucose transport deficient and complemented with the Plasmodium falciparum hexose transporter. Activity is measured by DNA content using SYBR green in vitro. The test is classed as functional.
For the compound `CC(=O)N(Cc1nc(-c2cc(Cl)c(Cl)s2)cs1)c1c(C)cccc1C`, the inhibition came to 4.38%. With `O=C(Nc1cccc(-c2nn3ccccc3c2-c2ccnc(Nc3cccc(F)c3)n2)c1)C1CCCCC1`, the inhibition was found to be 2.83%. The same measure, in the same setting: in the case of `Cc1cc(C(=O)Nc2ccc(OCc3ccccc3)cc2)on1` it was -2.29%.

On to `N#Cc1ccc(C=CC(=O)NC2CCC(CCN3CCc4ccc(-c5cnccn5)cc4CC3)CC2)cc1` (stereo not given), for which the inhibition turned out to be 2.97%. Turning to `CCOCn1c(-c2ccccc2)cc2c3c(N)nc(N)nc3ccc21`, the inhibition came out at 100%. Turning to `CCC(C(=O)Nc1ccccc1)n1nc(-c2ccc(C)c(S(=O)(=O)N3CCCCC3)c2)ccc1=O` (stereo not given), the inhibition was 4.1%. `CC(C)CNCc1ccc(-c2ccc(CN(CCCN3CCN(C)CC3)C(=O)/C=C/c3ccccc3)cc2)cc1`: the inhibition amounted to 6.1%. Still for that read-out and setting: in the case of `CC(C)(C)c1ccc(CN2CCC(CNC(=O)c3cc(-c4ccccc4C(F)(F)F)cs3)C2)cc1` (stereo not given) it was 3.76%.

With `O=c1ccccn1CCCC1CCCCN1` (stereo not given), the inhibition is 12.2%. `COc1ccc(Nc2nccc(-c3ccc(NC(=O)c4cc5cc(F)ccc5[nH]4)cc3)n2)cc1`: the inhibition was found to be 0.09%.

Turning to `CC(C)NCc1ccc(-c2ccc(-c3nc4cc(C(F)(F)F)ccc4[nH]3)s2)cc1`, the inhibition came to 17.8%. Still for that read-out and setting: as for `c1ccc(-n2ncc(CNCc3ccc(-c4ccc(-c5nc6ccccc6[nH]5)s4)cc3)n2)cc1`, the figure is 2.45%. Regarding `CN(CCN(C)CC(O)c1ccc(Cl)c(Cl)c1)CC(O)c1ccc(Cl)c(Cl)c1` (stereo not given), the inhibition worked out at 9.66%. Consider `Cc1ccc(-c2nnc(Nc3ccc(C(=O)N4CCCCC4)cc3)c3ccccc23)cc1S(=O)(=O)NCC1CCCO1` (stereo not given), for which the inhibition stood at 21.1%.

As for `O=C(C1COc2ccccc2O1)N(CCCn1ccnc1)Cc1csc(-c2ccc(CNCc3ccccc3)cc2)n1` (stereo not given), the inhibition is 4.14%. As for `COc1ccc2ncc(F)c(CCN3CC4CCCC4(CNCc4ccc5c(n4)NC(=O)CS5)C3)c2n1` (stereo not given), the inhibition amounted to 1.32%. With `O=C(Nc1cccc(-c2ccc(-c3nc4cc(C(F)(F)F)ccc4[nH]3)cc2)c1)c1csnn1`, the inhibition was found to be 8%. Regarding `CCCC(CNCc1cccc(OC(F)(F)F)c1)CNc1cc(=O)c2ccccc2[nH]1` (stereo not given), the inhibition turned out to be 3.46%. For `O=C(c1c(-c2[nH]c3ccccc3c2C(=O)C(F)(F)F)[nH]c2ccccc12)C(F)(F)F`, the inhibition amounted to 0.78%. On to `COc1ccc(Cl)cc1NC(=O)Nc1cc(C)nc2ccccc12`, for which the inhibition worked out at 12.8%. Same read-out and setting: in the case of `Cc1cccc2nc(-c3ccc(-c4cccc(NC(=O)Nc5ccsc5)c4)cc3)[nH]c12` it was 0.08%; in that of `Cc1ccc(Nc2nc3cc(N(C)c4ccnc(Nc5cccc(CCS(C)(=O)=O)c5)n4)ccc3n2C)cc1`, 7.25%; in that of `COc1ccc(CNCc2ccc(-c3ccc(-c4nc5cc(F)ccc5[nH]4)cc3)cc2)cc1`, 5.38%.

As for `Cc1csc2nc(-c3ccccn3)nc(Nc3ccncn3)c12`, the inhibition was determined as 3.39%. As to `COc1ccccc1C1CCN(C2CCC(NC(=O)/C=C/c3cccc(C(F)(F)F)c3)CC2)CC1` (stereo not given), the inhibition turned out to be 3.68%.

For `c1ccc2c(Nc3ccc(Oc4ccc(Nc5c6ccccc6nc6ccccc56)cc4)cc3)c3ccccc3nc2c1`, the inhibition was determined as 0.88%. For the compound `CC(=O)Nc1ccc(CN2CCC(NC(=O)c3ccc(-c4cccc(Cl)c4)s3)CC2)cc1`, the inhibition was -0.15%. As to `Cc1ccccc1C1CCN(C2CCC(NC(=O)/C=C/c3cccc(Cl)c3)CC2)CC1` (stereo not given), the inhibition is -2.1%.

Consider `COc1ccc(CNC2CCN(C)CC2)cc1-c1ccc(S(=O)(=O)NCCc2ccccn2)c(F)c1`, for which the inhibition is 2.16%. With `Clc1cc(Nc2ncnc3cc(C#C[C@H]4CCCN4)sc23)cc2nc(Cc3ccccc3)[nH]c12`, the inhibition was -0.56%. The same measure, in the same setting: in the case of `CN(CC1CCC(NC(=O)/C=C/c2ccc(Cl)c(Cl)c2)CC1)C1CCC(c2c[nH]c3ccccc23)CC1` (stereo not given) it was 0.8%; in that of `NC(=O)NC(=O)C=Cc1ccco1`, 1.9%.

On to `OC(CNC1CCCCC1)Cn1c2ccccc2c2ccccc21` (stereo not given), for which the inhibition worked out at 7.72%.

As to `N#Cc1ccc2c(c1)CN(C1CCC(NC(=O)C3=Cc4cc(Cl)ccc4OC3)CC1)CCC2` (stereo not given), the inhibition was determined as 6.19%. For `COc1cc2c(Nc3cccc(NC(=O)c4ccccc4)c3)ncnc2cc1OCCCN1CCOCC1`, the inhibition was found to be 2.08%. `COc1ccc2c(=NN=Cc3ccccc3F)cc(C)[nH]c2c1`: the inhibition stood at 1.74%. Consider `Nc1cccc(CNCc2cccc(-c3ccc(-c4nc5cc(C(F)(F)F)ccc5[nH]4)cc3)c2)c1`, for which the inhibition stood at 6.83%. With `Cc1cccc2nc(-c3ccc(-c4cccc(CNCc5cccc(N)c5)c4)cc3)[nH]c12`, the inhibition came to 2.16%. On to `Fc1c(CNCC2CCN(CC3CCCCC3)CC2)cccc1C(F)(F)F`, for which the inhibition turned out to be 3.93%. Regarding `O=C(Nc1cccc(-c2ccc(-c3nc4ccccc4[nH]3)cc2)c1)c1cccnc1`, the inhibition was 0.4%.
